“And” between values parts separate entries of the source, which are not always exact repeats. Equal values may be shown once. Screen size: about 5,500 compounds; about 2,000 (36%) were called active. Not shown: some 18% with an inconclusive outcome. Cut-off read from the data, not from the text of the source: active = normalized growth mostly below about 0.91 (no sharp cut-off); inconclusive = no clear call, values can overlap the other calls; inactive = mostly above about 0.92. The list shows a part of the results.
Test: chemical genetic growth profiling, strain panel (AID 1159580);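 note: tested at 20 µM; growth read once vehicle control cultures reached saturation at 30 °C; 1 = growth at the plate median or of vehicle wells; lower values mean less growth of the strain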
Details: S. cerevisiae deletion strains, growth OD

Measured: normalized growth

NC[C@@H]1O[C@H](O[C@@H]2[C@@H](CO)OC(O[C@@H]3[C@@H](O)[C@H](N)C[C@H](N)[C@H]3O[C@H]3O[C@H](CO)[C@@H](O)[C@H](O)[C@H]3N)[C@@H]2O)[C@H](N)[C@@H](O)[C@@H]1O (stereo partly drawn)
inactive: locus YAL021C, strain ccr4, active compounds read low 0.996 | locus YAL026C, strain drs2, active compounds read low 0.992 | locus YAL030W, strain snc1, active compounds read low 0.995 | locus YBL061C, strain skt5, active compounds read low 0.995 | locus YBR009C, strain hhf1, active compounds read low 0.986 | locus YBR021W, strain FUR4, active compounds read low 1.03 | locus YBR023C, strain chs3, active compounds read low 0.999 | locus YBR171W, strain sec66, active compounds read low 0.973 | locus YBR229C, strain ROT2, active compounds read low 0.96 | locus YBR231C, strain swc5, active compounds read low 0.992 | locus YBR279W, strain paf1, active compounds read low 0.992 | locus YCL011C, strain gbp2, active compounds read low 0.985 | locus YCL016C, strain dcc1, active compounds read low 0.988 | locus YCL029C, strain bik1, active compounds read low 1 | locus YCL061C, strain MRC1, active compounds read low 0.953 | locus YCL069W, strain vba3, active compounds read low 0.992 | locus YCR088W, strain abp1, active compounds read low 0.997 | locus YDL005C, strain med2, active compounds read low 0.992 | locus YDL035C, strain GPR1, active compounds read low 0.996 | locus YDL040C, strain nat1, active compounds read low 0.984 | locus YDL074C, strain BRE1, active compounds read low 0.961 | locus YDL101C, strain DUN1, active compounds read low 0.98 | locus YDL134C, strain PPH21, active compounds read low 1.01 | locus YDL185W, strain tfp1, active compounds read low 0.982 | locus YDL192W, strain arf1, active compounds read low 0.991 | locus YDR001C, strain nth1, active compounds read low 0.995 | locus YDR069C, strain doa4, active compounds read low 0.994 | locus YDR101C, strain arx1, active compounds read low 0.985 | locus YDR137W, strain rgp1, active compounds read low 1.01 | locus YDR159W, strain sac3, active compounds read low 0.966 | locus YDR162C, strain NBP2, active compounds read low 0.998 | locus YDR195W, strain ref2 0.981 | locus YDR297W, strain sur2, active compounds read low 0.992 | locus YDR318W, strain mcm21, active compounds read low 1 | locus YDR334W, strain swr1, active compounds read low 0.989 | locus YDR335W, strain msn5, active compounds read low 0.998 | locus YDR388W, active compounds read low 0.992 | locus YDR392W, strain spt3, active compounds read low 0.974 | locus YDR502C, strain sam2, active compounds read low 0.988 | locus YEL003W, strain gim4, active compounds read low 0.986 | locus YEL037C, strain rad23, active compounds read low 0.977 | locus YEL061C, strain CIN8 (second series), active compounds read low 0.988 | locus YEL061C, strain CIN8, active compounds read low 0.985 | locus YER015W, strain faa2, active compounds read low 0.995 | locus YER016W, strain bim1, active compounds read low 0.989 | locus YER110C, active compounds read low 0.994 | locus YER111C, strain swi4, active compounds read low 0.988 | locus YER155C, strain BEM2 (second series), active compounds read low 0.985 | locus YER155C, strain BEM2, active compounds read low 1 | locus YER167W, strain BCK2, active compounds read low 1.01 | locus YFR010W, strain ubp6, active compounds read low 0.996 | locus YGL078C, strain dbp3, active compounds read low 0.995 | locus YGL086W, strain mad1, active compounds read low 0.983 | locus YGL167C, strain pmr1, active compounds read low 1 | locus YGL173C, strain kem1, active compounds read low 0.984 | locus YGL227W, strain vid30, active compounds read low 0.999 | locus YGL240W, strain doc1, active compounds read low 0.991 | locus YGL248W, strain PDE1, active compounds read low 0.969 | locus YGL253W, strain hxk2, active compounds read low 0.988 | locus YGR078C, strain PAC10, active compounds read low 0.968 | locus YGR135W, strain pre9, active compounds read low 1.05 | locus YGR229C, strain SMI1, active compounds read low 1 | locus YGR252W, strain gcn5, active compounds read low 1.02 | locus YHR013C, strain ard1, active compounds read low 0.988 | locus YHR027C, strain rpn1, active compounds read low 0.999 | locus YHR030C, strain SLT2, active compounds read low 1 and 0.966 | locus YHR079C, strain IRE1 (second series), active compounds read low 0.993 | locus YHR079C, strain IRE1, active compounds read low 0.974 | locus YHR094C, strain hxt1, active compounds read low 0.997 | locus YHR129C, strain ARP1, active compounds read low 1 | locus YHR142W, strain chs7, active compounds read low 0.983 | locus YHR200W, strain rpn10, active compounds read low 0.993 | locus YIL066C, strain RNR3, active compounds read low 0.969 | locus YIL073C, strain SPO22, active compounds read low 1.07 | locus YIL125W, strain kgd1, active compounds read low 0.992 | locus YIR030C, strain dcg1, active compounds read low 0.993 | locus YJL092W, strain hpr5, active compounds read low 0.993 | locus YJL095W, strain BCK1 (second series), active compounds read low 0.992 | locus YJL095W, strain BCK1, active compounds read low 0.959 and 0.976 | locus YJL115W, strain asf1, active compounds read low 0.984 | locus YJL129C, strain trk1, active compounds read low 0.977 | locus YJL134W, strain LCB3, active compounds read low 0.999 | locus YJL154C, strain vps35, active compounds read low 0.987 | locus YJL164C, strain tpk1, active compounds read low 0.948 | locus YJL166W, strain qcr8, active compounds read low 0.986 | locus YJL168C, strain set2, active compounds read low 0.987 | locus YJL187C, strain SWE1 (second series), active compounds read low 0.954 | locus YJL187C, strain SWE1, active compounds read low 0.992
